{
  "source": "PubChem BioAssay (NCI)",
  "note": "This is part of a sample that, as a whole, favours compounds with a hit. Of some 79,000 tested, about 15% had one in any assay. Unmarked numbers belong to inactive results. The source made the active and inactive calls. No stated cut-off is given here; in the data, active means growth inhibition above about 70%; inactive means the rest. Where a SMILES comes first, the peptide text is derived from it.",
  "data": [
    {"assay": "NCI Yeast Anticancer Drug Screen. Data for the mlh1 rad18 strain (AID 175)", "conditions": "S. cerevisiae mlh1 rad18 strain growth inhibition; at 50.0 µM; active compounds read high", "in_short": "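Inhibition values reflect reduced growth of mutant yeast versus vehicle-treated controls following compound exposure; the mutations affect DNA damage repair.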", "values": [
      {"smiles": "Cc1cnc2ccccc2c1", "growth inhibition": "2.8%"},
      {"smiles": "O=C(O)CS/C(=N\\S(=O)(=O)c1ccccc1)Nc1cccc(Cl)c1", "growth inhibition": "-7.85%"},
      {"smiles": "COc1ccccc1CC(=O)C(O)(C(F)(F)F)C(F)(F)F", "growth inhibition": "-26.9%"},
      {"smiles": "O=C(O)c1nc(N=Nc2ccc(S(=O)(=O)O)cc2)[nH]c1C(=O)O", "growth inhibition": "21.2%"},
      {"smiles": "Cc1ccc(S(=O)(=O)C(C#N)CCC(=O)c2ccc(Cl)cc2)cc1", "note": "(stereo not given)", "growth inhibition": "17.6%"},
      {"smiles": "CC(=O)/C(C)=N/Nc1ccccc1", "growth inhibition": "11%"},
      {"smiles": "O=C(COc1ccc(Cl)cc1)Oc1c(Cl)cc(Cl)cc1Cl", "growth inhibition": "98% (active)"},
      {"smiles": "N#C/C(=C\\c1ccco1)C(N)=O", "growth inhibition": "-10.7%"},
      {"smiles": "CCCCN=C1Nc2nc(=NCCCC)nc3c(Br)cc(Br)c(n23)N1", "growth inhibition": "21.9%"},
      {"smiles": "Cc1c(CCC(C)C)oc2cc3oc(CCC(C)C)c(C)c3cc12", "growth inhibition": "18.5%"},
      {"smiles": "ClC1=C(Cl)C2(Cl)C3C(c4ccc(I)cc4C4C3C3(Cl)C(Cl)=C(Cl)C4(Cl)C3(Cl)Cl)C1(Cl)C2(Cl)Cl", "note": "(stereo not given)", "growth inhibition": "16.9%"},
      {"smiles": "Nc1nc(-c2cc(Br)ccc2N=NN2CCOCC2)nc2ccc(Br)cc12", "growth inhibition": "99% (active)"},
      {"smiles": "COc1ccc(Br)cc1C=Nc1ccccc1", "growth inhibition": "4.85%"},
      {"smiles": "CC(=O)OC/C=C(\\C)CCC=C(C)C", "growth inhibition": "-5.15%"},
      {"smiles": "O=C(O)c1c(Br)c(Br)c(Br)c(Br)c1C(=O)Nc1ccc(Br)cc1", "growth inhibition": "33.2%"},
      {"smiles": "Nc1nc(Cl)c2ncn(C3OC(CO)C(O)C3O)c2n1", "note": "(stereo not given)", "growth inhibition": "1.4%"},
      {"smiles": "C=CCOC/C=C\\CCOCC/C=C/COCC=C", "note": "(tested in a mixture with another compound)", "growth inhibition": "2.35%"},
      {"smiles": "O=[N+]([O-])c1ccc(-c2cc3ccccn3c2)cc1", "growth inhibition": "-18.1%"},
      {"smiles": "C/C(CC/C(C)=N/O)=N\\O", "growth inhibition": "9.7%"},
      {"smiles": "Nc1cccc(Cl)c1C(=O)O", "growth inhibition": "-19.2%"},
      {"smiles": "CNc1nc2c(C)ccc3[nH]c(NC)nc3c-2n1", "growth inhibition": "-15.9%"},
      {"smiles": "CC(=O)C1CCC2C3CC=C4CC(O)C=CC4(C)C3CCC12C", "note": "(stereo not given)", "growth inhibition": "17.9%"},
      {"smiles": "CC(=O)C1(SCCO)CCC2C3CCC4=CC(=O)CCC4(C)C3CCC21C", "note": "(stereo not given)", "growth inhibition": "77.2% (active)"},
      {"smiles": "OC(c1ccccc1)C(Cc1ccccc1)N1CCCCC1", "note": "(stereo not given)", "growth inhibition": "5.35%"},
      {"smiles": "CC(=O)NC(CO)C(=O)NC(Cc1ccc(O)cc1)C(=O)NCC(N)=O", "note": "(stereo not drawn) (Ac-Ser-Tyr-Gly-NH2; configuration not given here)", "growth inhibition": "-6.8%"},
      {"smiles": "CCCCCCCCC(O)C(O)CCCCCCCC(=O)OC", "note": "(stereo not given)", "growth inhibition": "-22.9%"},
      {"smiles": "CC(=N\\NS(=O)(=O)c1ccc(C)cc1)/C(C)=N/NS(=O)(=O)c1ccc(C)cc1", "growth inhibition": "-8.3%"},
      {"smiles": "N#C/C(=C\\c1ccc(C#N)cc1)C(=O)O", "growth inhibition": "9.55%"},
      {"smiles": "Cc1ccc(S(=O)(=O)C2c3nc4ccccc4cc3-c3nc4ccccc4nc32)cc1", "note": "(stereo not given)", "growth inhibition": "-14.9%"},
      {"smiles": "CC(=O)Nc1ccc(F)c(N)c1", "growth inhibition": "15.1%"},
      {"smiles": "Clc1ccc(-c2oc(-c3ccc(Cl)cc3)c3ccccc23)cc1", "growth inhibition": "-23.6%"},
      {"smiles": "N#CC12CC=C(c3ccccc3)N=C1NC(c1ccccc1)=CC2", "note": "(stereo not given)", "growth inhibition": "-34.1%"},
      {"smiles": "O=C1SCC(O)=C1/C=N/Nc1nc2ccccc2o1", "growth inhibition": "12.3%"},
      {"smiles": "Cc1ccc(Sc2ccc3ccccc3c2)nc1", "growth inhibition": "-16.9%"},
      {"smiles": "C/C=C/C(=O)N1C(=O)OC[C@@H]1c1ccccc1", "growth inhibition": "31.9%"},
      {"smiles": "O=C(/C=C/C(=O)NCCc1ccccc1)NCCc1ccccc1", "growth inhibition": "17.4%"},
      {"smiles": "O=C(OCC(F)(F)C(F)(F)C(F)(F)C(F)(F)C(F)(F)C(F)F)OCC(F)(F)C(F)(F)C(F)(F)C(F)(F)C(F)(F)C(F)F", "growth inhibition": "0.95%"},
      {"smiles": "CCOc1ccccc1C1=CCCCCC1", "growth inhibition": "1.3%"},
      {"smiles": "CN(c1ccccc1)S(=O)(=O)c1cccc([N+](=O)[O-])c1", "growth inhibition": "-1.55%"},
      {"smiles": "O=C(NO)Oc1cccc2ccccc12", "growth inhibition": "5.85%"}
    ]}
  ]
}
